Sampled rows, rich in hits. Any-hit rate of the full collection: about 1.5%.
RECQ1 helicase: RECQ1 (human) helicase inhibition. P46063. RECQ1 DNA unwinding, red fluorescence kinetic read. 0.54% of 240,000 active. AID 2549. Potency, µM (doses to about 57.3 µM), most hits filed as inhibitors; also: nearly all actives have a fitted effect of over 30% in size
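50 nM RECQ1T1 preincubated 15 min with compound in Tris pH 8.0 buffer with MgCl2, DTT, Tween-20 and 2.5 ug/ml poly(dI-dC); started with 200 nM TAMRA/BHQ-2 forked duplex and 2 mM ATP. Unwinding read as fluorescence (525/598 nm), two reads 2 h apart.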
BLM helicase inh: inhibitors of human Bloom syndrome helicase BLM | Potency, µM (titrated, usually from 56.1 µM), most hits filed as inhibitors | recombinant BLM DNA unwinding, fluorescence dequenching | P54132 | AID 2528 | 0.2% of 350,000 active; also: nearly all actives have a fitted effect of over 35% in size
Target sequence (P54132 whole entry, looked up): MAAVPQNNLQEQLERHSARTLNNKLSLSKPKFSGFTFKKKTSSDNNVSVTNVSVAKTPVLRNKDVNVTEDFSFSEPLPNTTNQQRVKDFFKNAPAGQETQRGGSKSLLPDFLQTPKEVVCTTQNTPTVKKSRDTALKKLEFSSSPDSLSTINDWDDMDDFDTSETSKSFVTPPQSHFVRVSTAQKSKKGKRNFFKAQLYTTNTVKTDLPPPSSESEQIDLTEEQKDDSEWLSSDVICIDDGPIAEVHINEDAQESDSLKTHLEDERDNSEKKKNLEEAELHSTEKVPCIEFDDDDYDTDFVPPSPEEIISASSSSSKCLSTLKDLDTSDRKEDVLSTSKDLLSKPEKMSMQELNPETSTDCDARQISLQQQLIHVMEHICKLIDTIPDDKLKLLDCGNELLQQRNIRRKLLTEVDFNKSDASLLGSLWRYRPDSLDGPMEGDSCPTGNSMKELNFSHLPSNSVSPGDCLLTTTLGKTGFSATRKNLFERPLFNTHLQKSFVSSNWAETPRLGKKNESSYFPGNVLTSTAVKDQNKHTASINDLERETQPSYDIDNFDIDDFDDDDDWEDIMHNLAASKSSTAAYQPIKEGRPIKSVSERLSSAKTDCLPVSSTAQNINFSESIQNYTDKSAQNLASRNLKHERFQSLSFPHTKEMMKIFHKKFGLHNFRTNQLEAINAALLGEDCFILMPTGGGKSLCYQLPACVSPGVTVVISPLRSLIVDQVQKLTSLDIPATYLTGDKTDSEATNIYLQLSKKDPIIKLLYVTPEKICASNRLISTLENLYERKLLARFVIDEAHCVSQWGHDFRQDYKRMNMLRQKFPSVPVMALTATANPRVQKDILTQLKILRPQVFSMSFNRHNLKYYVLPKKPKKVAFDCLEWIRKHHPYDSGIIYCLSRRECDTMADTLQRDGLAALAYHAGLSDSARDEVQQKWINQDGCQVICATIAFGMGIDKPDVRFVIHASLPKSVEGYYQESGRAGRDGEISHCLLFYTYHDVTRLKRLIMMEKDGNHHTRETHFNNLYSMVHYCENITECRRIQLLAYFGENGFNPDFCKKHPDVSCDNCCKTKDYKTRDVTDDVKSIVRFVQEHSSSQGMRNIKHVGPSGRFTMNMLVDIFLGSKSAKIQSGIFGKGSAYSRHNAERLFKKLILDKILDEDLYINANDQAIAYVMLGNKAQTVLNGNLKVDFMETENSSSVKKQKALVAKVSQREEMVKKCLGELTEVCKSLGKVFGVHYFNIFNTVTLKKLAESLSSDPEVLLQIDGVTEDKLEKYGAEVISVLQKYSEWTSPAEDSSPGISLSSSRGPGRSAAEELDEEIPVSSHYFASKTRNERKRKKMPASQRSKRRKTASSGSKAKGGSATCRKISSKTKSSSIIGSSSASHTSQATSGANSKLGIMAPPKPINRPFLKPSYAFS
FEN1 inhibitor: human FEN1 inhibition. P39748. Recombinant FEN1 flap cleavage, fluorescence, 15 min. Potency, µM (highest dose often 114 µM), usual class: inhibitors. 0.35% of 390,000 active; also: nearly all actives have a fitted effect of over 65% in size
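Recombinant FEN1 (10 nM) was preincubated with pin-transferred compounds for 15 min at room temperature, then flap DNA substrate (50 nM final) was added. Plates were read at 0 and 15 min, and normalized concentration–response data were fitted to a four-parameter Hill equation.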
APEX1 inh: APE1 (human) endonuclease inhibition. P27695. recombinant APE1, TAMRA/BHQ-2 abasic DNA cleavage fluorescence. Potency, µM (doses to about 65.8 µM), usual class: inhibitors. 0.35% of 350,000 active; also: nearly all actives have a fitted effect of over 55% in size
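Readout is kinetic fluorescence (ex 525, em 598 nm) from cleavage of 50 nM TAMRA/BHQ-2 THF abasic duplex by 0.75 nM APE1, compound added 15 min beforehand at RT.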
GCN5L2 inh: GCN5L2 (KAT2A) acetyltransferase inhibition; 0.21% of 390,000 active; GCN5L2 HAT assay, ThioGlo1 CoA-SH fluorescence; Q92830; AID 504327; Potency, µM (doses to about 58.9 µM), most hits filed as inhibitors
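Compounds, pin-transferred from DMSO stocks, meet 20nM GCN5L2 for 15 min before the reaction begins with H3(1-25) peptide (75uM) and acetyl-CoA (70uM). Thiol-reactive ThioGlo1 reports CoA release over 20 min at room temperature.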
PI5P4Ka inh: blocks human PI5P4K alpha kinase activity | PI5P4Kalpha enzyme, ADP-Glo luminescence, 60 min; active compounds read low | max response, % | 1.2% of 330,000 active; active = max response of -50% or lower; inconclusive = between -30% and -50%; inactive = -30% or higher; also: value at the top dose of about 77 µM
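qHTS, 1536-well: enzyme/substrate mix, compound by pin tool, 5 microM ATP final; RT 60 min; ADP-Glo reagents 1 (45 min) then 2 (30 min); luminescence.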
Numbers stand for hits; 0 = inactive; ? = inconclusive; - = no result given; ! = not active in a repeat; [ ] = another dose, or the depositor's remark. Unless noted, calls follow the shape of the dose curve; as a rule, active = well fitted curve in the direction sought with a large enough effect; inconclusive = small, poorly fitted or top-dose-only effect, or another doubt; inactive = no such curve, though single readings can be large; an effect the other way counts as inactive or inconclusive.

SMILES	RECQ1 helicase	BLM helicase inh	FEN1 inhibitor	APEX1 inh	GCN5L2 inh	PI5P4Ka inh
O=C(c1ccc2c(c1)OCCO2)N(Cc1cccnc1)c1nc2ccc(F)cc2s1	-	0	0	-	0	-
CCOC(OCC)c1nc(N)[nH]c(=O)c1CCCCc1ccccc1	-	-	0	-	-	-52
Cc1ccc2c(C)nc(Nc3nc(CSc4nnc(C)s4)cc(=O)[nH]3)nc2c1	0	0	?	0	0	-
Cc1ccc(C)c(NC(=O)CN(CCc2ccccc2)S(=O)(=O)c2ccccc2)c1	-	0	89.1µM	-	0	-
CN(C)c1ccc(/C=C2\C(=O)/C(=C\c3ccc(N(C)C)cc3)c3ccccc32)cc1	-	-	0	-	-	-
Cc1ccc(OCC(=O)Nc2cc(C(=O)O)cc(C(=O)O)c2)cc1C	0	0	0	0	0	-55.0
Cc1ccc(C(=O)n2ncn(C)c2=S)cc1	0	0	0	0	0	-63
Cc1ccc(-c2nc(=Nc3c(C)cc(C)cc3C)sn2-c2ccccc2)cc1	-	-	0	-	-	-
Cn1c(Cn2nnc3ccccc32)nnc1SCC(=O)N1c2ccccc2CCc2ccccc21	0	0	0	?	0	-
CC(=O)c1ccc(C2C=CC(O)C(CO)O2)cc1 (stereo not drawn)	0[11.5 µM]	0[12.4 µM]	-	0[12.4 µM]	-	-
CSCC[C@H](NC(=O)[C@H](Cc1ccccc1)NC(=O)[C@H](Cc1cnc[nH]1)NC(=O)CNC(=O)[C@@H](NC(=O)[C@H](C)NC(=O)[C@H](Cc1c[nH]c2ccccc12)NC(=O)[C@H](CC(C)C)NC(=O)[C@H](CC(N)=O)NC(=O)CN)[C@@H](C)O)C(N)=O	0	0	-	0	0	-
Cc1ccc2c(c1)N(CC(=O)NCCCc1ccccc1)C(=O)c1cccnc1O2	-	0	0	0	40µM	0
O=C1NC(=S)S/C1=C/c1ccc(OC(=O)c2ccco2)cc1	-	0	0	0	0	-61.9
CCCCCCCCn1c2c(c(=N)c3ccccc31)CCC2	0	0	0	0	0	0
O=CNc1cc(-c2cccc(F)c2)cn2c(-c3ccc(F)cc3)cnc12	-	-	-	-	-	0
CCN1C(=NCc2cccc(C(F)(F)F)c2)N[C@@H](c2cccc(C(F)(F)F)c2)C(C(=O)OC)=C1C	-	-	0	-	-	-
COC(=O)C1=C(C)N(CCCC(=O)O)C(=O)NC1c1ccc2c(c1)OCO2 (stereo not drawn)	-	-	0	-	-	-62.0
Cn1cc(/C=C2\SC(=S)N(NC(=O)c3ccccc3)C2=O)c2ccccc21	32µM	0	0	0	0	0
CCS(=O)(=O)C1=NN2C(=N)/C(=C\c3ccc(OC(=O)c4ccco4)c(OC)c3)C(=O)N=C2S1	-	0	0	0	0	-57
CC1=C(C#N)C(=O)NC(=O)/C1=C\c1ccc(-c2ccc(C)cc2[N+](=O)[O-])o1	0	0	0	?	?	-75
CCCCC(CC)COC(=O)COc1ccc(Cl)cc1Cl (stereo not drawn)	0	-	-	0	-	-
CN(C)c1ccc(C=O)c(Cl)c1	-	-	0	-	-	-
Cn1c(=O)c(=O)n(C)c2cc(S(=O)(=O)CCC(=O)Nc3ccc(F)cc3)ccc21	-	0	0	0	1.26µM!	0
COc1ccc(Nc2nc(C)cc(C)c2C#N)cc1	0	0	0	0	0	0
CCCC1=NN2C(=N)/C(=C\c3cc(C)n(Cc4ccccc4)c3C)C(=O)N=C2S1	0	0	0	0	0	0
SMILES	RECQ1 helicase	BLM helicase inh	FEN1 inhibitor	APEX1 inh	GCN5L2 inh	PI5P4Ka inh
CCOC(=O)c1ccc(NC(=O)c2cccc(S(=O)(=O)N3CCN(C(C)=O)CC3)c2)cc1	-	0	0	0	0	0
c1coc(-c2nnc(-c3ccco3)nn2)c1	-	0	45µM	?	0	-79
Cc1cc(/C=C(\C#N)C(=O)O)c(C)n1CC1CCCO1 (stereo not drawn)	0	0	?	0	0	-72.1
CCCCCCCCCCCCCCSCC(=O)O	0	-	-	0	10µM	-
CCc1cc(=O)oc2cc(C)c(CN3CCCC(C)C3)c(O)c12 (stereo not drawn)	7.1µM	?	50µM	14µM	32µM	-
Cc1ccc(NC(=O)c2cc(N3C(=O)C=CC3=O)ccc2N2CCOCC2)cc1	0	0	0	0	0	-63
Cc1ccc(C)c(-n2sc3ccc(F)cc3c2=O)c1	-	-	?	0	3.55µM	-84.7
O=c1c(O)c(-c2ccc(O)c(O)c2)oc2ccccc12	2.24µM	0	-	?	-	-
O=S(=O)(NCc1cccs1)c1cccc2cccnc12	0	0	0	0	3.98µM	-
Cc1cc(O)c(-c2cc(O)c(C)cc2O)cc1O	0	0	?	0	16µM	-67
Cc1ccc(N)cc1O	0	-	0	0	0	0

Source: PubChem BioAssay
